Most compounds without a hit are left out; they make up all but 28% or so of the library.
CYP2C19 inh = blockers of cytochrome P450 2C19 activity – biochemical, luminescence, ADME assay, primary screen | CYP2C19 Supersomes, luciferin-H EGE luminescence, 30 min | P33261 | 21% of 96,000 active | inhibition, % at 5 µM;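 active = CYP2C19 inhibition above a set limit at 5 µM in the primary screen, cut at about 50% in these data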;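 note: plate controls were negative control wells for no effect and 2.5 mM tranylcypromine positive control for full effect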
Target sequence (P33261 whole entry, looked up): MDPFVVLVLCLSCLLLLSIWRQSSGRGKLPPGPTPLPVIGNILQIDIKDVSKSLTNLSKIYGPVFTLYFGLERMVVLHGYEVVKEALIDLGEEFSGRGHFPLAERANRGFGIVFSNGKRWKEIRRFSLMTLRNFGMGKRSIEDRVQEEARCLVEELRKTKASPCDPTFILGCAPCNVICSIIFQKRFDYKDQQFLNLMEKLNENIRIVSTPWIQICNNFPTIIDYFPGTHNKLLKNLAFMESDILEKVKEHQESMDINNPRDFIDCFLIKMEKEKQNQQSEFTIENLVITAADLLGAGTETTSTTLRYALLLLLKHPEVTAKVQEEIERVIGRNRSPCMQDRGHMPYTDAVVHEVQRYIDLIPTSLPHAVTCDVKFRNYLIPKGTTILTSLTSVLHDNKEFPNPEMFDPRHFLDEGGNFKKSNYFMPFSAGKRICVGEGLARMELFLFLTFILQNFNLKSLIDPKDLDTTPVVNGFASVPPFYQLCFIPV
CYP2C9 activ = human CYP2C9 activators, primary screen, biochemical, luminescence | 1.4% of 96,000 active | recombinant CYP2C9, luciferin-H conversion; active compounds read high; factor 1 = untreated enzyme, 0 = blocked | activation factor at 5 µM;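 active = activation factor of 2 or more for CYP2C9 at a 5 µM dose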;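 note: 0 = sulfaphenazole-blocked wells and 1 = vehicle-only wells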
CYP2C19 activ = human CYP2C19 activators, primary screen, biochemical, luminescence; recombinant CYP2C19, luciferin-H EGE luminescence; active compounds read high; 0 = fully inhibited enzyme, 1 = untreated enzyme; 96,000 tested, under 10 active; AID 1025, 2008; activation factor at 5 µM;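 active = activation factor of at least 2 at 5 µM in the primary screen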;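 note: 0 = wells with 2.5 mM tranylcypromine and 1 = vehicle-only wells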
PLK1 inh = human PLK1 kinase inhibitors, primary screen, biochemical, TR-FRET; Serine/threonine-protein kinase PLK1 (Homo sapiens), P53350; recombinant PLK1 kinase, TR-FRET peptide phosphorylation; inhibition, % at 10 µM; 0.53% of 97,000 active; AID 619, 2007;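 active = inhibition of 50% or more in the single-concentration screen; inactive = inhibition below 50%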;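 note: 0% = DMSO max control and 100% = H-89 dihydrochloride min control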
CYP2C9 inhib = blockers of cytochrome P450 2C9 activity – biochemical, luminescence, ADME assay, primary screen. P11712. CYP2C9 Supersomes, luciferin-H conversion. 20% of 96,000 active. inhibition, % at 5 µM;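 active = blocking of liver enzyme CYP2C9 beyond about 50% at 5 µM, limit read from the data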
PLK1 PBD inh = Plk1 polo box domain binding inhibitors, primary screen, biochemical, fluorescence polarization. Serine/threonine-protein kinase PLK1 (Homo sapiens), P53350. Plk1 PBD phosphopeptide binding. inhibition, %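 (tested at about 20 µM)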. 0.13% of 97,000 active; in the data active = inhibition above about 34%, passing the limit was not always enough
An asterisk follows results filed as active.

`Cc1cccc2c(SCC(=O)NCC3CCCO3)nc(-c3ccc(F)cc3)nc12` (stereo not given) gave CYP2C19 inh 52*, CYP2C9 activ 0.5, CYP2C19 activ 0.5, PLK1 inh -2, CYP2C9 inhib 48 and PLK1 PBD inh -10.
For Cc1sc2ncnc(NCc3cccs3)c2c1C the results were CYP2C19 inh 52*, CYP2C9 activ 0.6, CYP2C19 activ 0.5, PLK1 inh -2, CYP2C9 inhib 42 and PLK1 PBD inh 1.
Screening CCOc1ccc(NC(=O)c2ccccc2OC)cc1 returned CYP2C19 inh 3, CYP2C9 activ 3.3*, CYP2C19 activ 1, PLK1 inh -4, CYP2C9 inhib -227 and PLK1 PBD inh 4.
Screening Cc1cc(Cl)c(OCCCNCc2ccccc2)c(Br)c1 returned CYP2C19 inh 57*, CYP2C9 activ 1, CYP2C19 activ 0.4, PLK1 inh -9, CYP2C9 inhib -4 and PLK1 PBD inh -7.
`Cn1ccnc1SCC(=O)c1ccc(Br)cc1` gave CYP2C19 inh 93*, CYP2C9 activ 0.8, CYP2C19 activ 0.1, PLK1 inh -7, CYP2C9 inhib 15 and PLK1 PBD inh -8.
`CC(=O)c1ccc(NC2=C(N3CCOCC3)C(=O)c3ccccc3C2=O)cc1` gave CYP2C19 inh 61*, CYP2C9 activ 0.5, CYP2C19 activ 0.4, PLK1 inh -9, CYP2C9 inhib 48 and PLK1 PBD inh 21.
Cn1c2ccccc2c(=O)c2c(=O)n(C3CCCCC3)c(-c3cccs3)nc21 was read as CYP2C19 inh 31, CYP2C9 activ 0, CYP2C19 activ 0.7, PLK1 inh -11, CYP2C9 inhib 95* and PLK1 PBD inh 0.
FC(F)(F)c1cccc(N2CCN(Cc3cccnc3)CC2)c1 was read as CYP2C19 inh 96*, CYP2C9 activ 0.2, CYP2C19 activ 0 and CYP2C9 inhib 81*.
CCOc1ccc(NS(=O)(=O)c2ccc3c(c2)oc(=O)n3C)cc1 was read as CYP2C19 inh 7, CYP2C9 activ 0.8, CYP2C19 activ 0.9, PLK1 inh -11, CYP2C9 inhib 25 and PLK1 PBD inh -13.
O=C(Nc1ccc(N2CCN(C(=O)c3ccc(Cl)cc3)CC2)cc1)c1cc2ccccc2o1 was read as CYP2C19 inh 11, CYP2C9 activ 0.6, CYP2C19 activ 0.9, PLK1 inh -3, CYP2C9 inhib 36 and PLK1 PBD inh 13.
Screening COc1cccc(C2CC(c3cccs3)Nc3ncnn32)c1 (stereo not given) returned CYP2C19 inh 32, CYP2C9 activ 1, CYP2C19 activ 0.7, PLK1 inh 0, CYP2C9 inhib 0 and PLK1 PBD inh -6.
Screening CN(C)S(=O)(=O)N1CCN(S(=O)(=O)c2ccc3ccccc3c2)CC1 returned CYP2C19 inh 6, CYP2C9 activ 1.1, CYP2C19 activ 0.9, PLK1 inh -8, CYP2C9 inhib -7 and PLK1 PBD inh 7.
`S=C(NCCC(c1ccccc1)c1ccccc1)Nc1cccc(Cl)c1` gave CYP2C19 inh 81*, CYP2C9 activ 0.2, CYP2C19 activ 0.2, PLK1 inh 1, CYP2C9 inhib 81* and PLK1 PBD inh 29.
For CC(/C=C\c1cccnc1)=C/C(=O)O the results were CYP2C19 inh -4, CYP2C9 activ 0.9, CYP2C19 activ 1, PLK1 inh -5, CYP2C9 inhib 6 and PLK1 PBD inh -34.
COc1ccc(OC)c(C2C=C(c3ccc(C)c(C)c3)Nc3nnnn32)c1 (stereo not given) was read as CYP2C19 inh 97*, CYP2C9 activ 0, CYP2C19 activ 0 and CYP2C9 inhib 96*.
Screening CCc1ccc(N(C(=O)CNC(=O)c2cccs2)C(C(=O)NC(C)(C)C)c2cc(OC)c(OC)c(OC)c2)cc1 (stereo not given) returned CYP2C19 inh 36, CYP2C9 activ 0.6, CYP2C19 activ 0.6, PLK1 inh -11, CYP2C9 inhib 41 and PLK1 PBD inh 14.
For Cc1cc(=O)[nH]c(SCC(=O)NCCc2ccccc2)n1 the results were CYP2C19 inh 37, CYP2C9 activ 0.6, CYP2C19 activ 0.6, PLK1 inh 11, CYP2C9 inhib 44 and PLK1 PBD inh -7.
`COc1cccc(C(=O)NN2C(=O)C3C4C=CC(O4)C3C2=O)c1` (stereo not given) gave CYP2C19 inh 4, CYP2C9 activ 0.9, CYP2C19 activ 1, PLK1 inh -6, CYP2C9 inhib 10 and PLK1 PBD inh -17.
For O=C(CN1CCN(Cc2ccccc2)C1=O)NCc1ccc(Cl)cc1 the results were CYP2C19 inh 16, CYP2C9 activ 0.9, CYP2C19 activ 0.8, PLK1 inh -10, CYP2C9 inhib 12 and PLK1 PBD inh -42.
Screening Cc1cc([N+](=O)[O-])nn1CC(=O)N1CCc2ccccc2C1 returned CYP2C19 inh 28, CYP2C9 activ 0.8, CYP2C19 activ 0.7, PLK1 inh 3, CYP2C9 inhib 22 and PLK1 PBD inh -24.
`COC(=O)c1ccc(NC(=O)CN2CCN(S(=O)(=O)c3cc(Cl)ccc3OC)CC2)cc1` gave CYP2C19 inh 95*, CYP2C9 activ 2.7*, CYP2C19 activ 0.1, PLK1 inh -4, CYP2C9 inhib -174 and PLK1 PBD inh 6.
Fc1cccc(Cl)c1-c1nnc2ccc(N3CCOCC3)nn12 was read as CYP2C19 inh 42, CYP2C9 activ 0.5, CYP2C19 activ 0.6, PLK1 inh -44, CYP2C9 inhib 49 and PLK1 PBD inh -14.
Screening CC(C)(C)OC(=O)NNC(=O)c1ccc(Cl)cc1 returned CYP2C19 inh 46, CYP2C9 activ 0.8, CYP2C19 activ 0.5, PLK1 inh -2, CYP2C9 inhib 24 and PLK1 PBD inh 6.
CCCOC(=O)c1ccc(NC(=O)CSC2=Nc3ccccc3C3CC=NN23)cc1 (stereo not given) was read as CYP2C19 inh 52*, CYP2C9 activ 0.2, CYP2C19 activ 0.5, PLK1 inh -4, CYP2C9 inhib 80* and PLK1 PBD inh 6.
O=C(Nc1ccc(S(=O)(=O)N2CCOCC2)cc1)c1ccc(CN2CCc3ccccc3C2)cc1 was read as CYP2C19 inh 23, CYP2C9 activ 0.4, CYP2C19 activ 0.8, PLK1 inh -9, CYP2C9 inhib 55* and PLK1 PBD inh -6.
Screening CCOc1cc2[nH]c(=S)n(CCc3ccc(OC)c(OC)c3)c(=O)c2cc1OCC returned CYP2C19 inh 18, CYP2C9 activ 0.8, CYP2C19 activ 0.8, PLK1 inh -37, CYP2C9 inhib 19 and PLK1 PBD inh -2.
For Cc1c(/C(O)=C2\C(=O)C(=O)N(CCN(C)C)C2c2ccco2)cnn1-c1ccccc1 (stereo not given) the results were CYP2C19 inh 1, CYP2C9 activ 1, CYP2C19 activ 1, PLK1 inh 14, CYP2C9 inhib 0 and PLK1 PBD inh 11.
For N#CC1=C(N)NC(SCC(=O)Nc2ccccc2)=C(C#N)C12CCCCC2 the results were PLK1 inh -1 and PLK1 PBD inh 5.
